Data published in PubChem BioAssay AID686979 (National Center for Advancing Translational Sciences (NCATS), 2013).
In all, about 420,000 compounds went through this assay and about 50,000 (12%) were called active. Not shown: some 26% with an inconclusive outcome. This excerpt belongs to a sample that is enriched for actives. A number with no mark means an inactive call. Calls follow the shape of the dose curve; as a rule, active = well fitted inhibition curve with a large enough effect; inconclusive = small, poorly fitted or top-dose-only effect; inactive = flat fitted curve, though single readings scatter.

Assay: qHTS for Inhibitors of human tyrosyl-DNA phosphodiesterase 1 (TDP1): qHTS in cells in presence of CPT; also: nearly all actives have a fitted effect of over 55% in size
Settings: chicken DT40 Tdp1-/-;hTDP1 cells + 20 nM CPT, ATP luminescence, 48 h; series mostly up to 46.2 µM; activity change, negative = growth inhibition: at the top concentration
Outline: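 Cell growth measured by CellTiter-Glo luminescence after a minimum 48 h, 37 C compound exposure with 20 nM CPT in Tdp1-knockout DT40 cells stably expressing hTDP1, seeded 400/well; qHTS titration format.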
% is scaled to controls: 0 for no effect and ±100 for the full control effect; potency is read from the fitted curve at half-maximal effect.

Compared with Cc1nc2nc(C)c(NS(=O)(=O)c3ccc(C(C)(C)C)cc3)c(=O)n2[nH]1, Cc1cc(NS(=O)(=O)c2ccc(NC(=O)c3ccccc3C)cc2)nc(C)n1 is higher in “activity change, negative = growth inhibition” value: -11.1% for the first, -10.1% for the second.

Going from Cc1coc2c1c(C)cc1oc(=O)c(CC(=O)NCC(=O)N[C@H](C(=O)O)C(C)C)c(C)c12 to CCn1cc(C(=O)OCC(=O)Nc2cc(C)cc(C)c2)c(=O)c2ccc(C)nc21, the “activity change, negative = growth inhibition” value falls from -0.893% to -22.5%.

First: CC(C#N)OC(=O)c1cccnc1SCC(=O)Nc1ccc2c(c1)OCO2 (centres undefined)
Second: Cc1cc(-c2nnc(SCC(=O)Nc3ccc(F)cc3)n2N)n[nH]1
The “activity change, negative = growth inhibition” value of the first is higher: 14.5% for the first, -11.5% for the second.

First: COc1ccc2c(c1)SC(C)CC2=O (centres undefined)
Second: COc1ccc(CNc2nccs2)cc1
The “activity change, negative = growth inhibition” value of the first is higher: -1.56% for the first, -19.3% for the second.

Compared with O=C(CCC(=O)OCc1cccc(C(=O)Oc2ccccc2)c1)Nc1cccc2ccccc12, COc1cc(CO)ccc1OCC(=O)Nc1cccc2ccccc12 is higher in “activity change, negative = growth inhibition” value: -26.9% for the first, -13.7% for the second.

Going from CS(=O)(=O)c1ccc(C(=O)NNC(=O)c2cccs2)cc1 to CCC(=O)Nc1ccc(C(=O)NNC(=O)c2ccc(Cl)cc2)cc1, the “activity change, negative = growth inhibition” value falls from -1.13% to -2.54%.

Compared with CC(=O)NC12CC3CC(C1)CC(C(=O)N1CCN(S(=O)(=O)c4cccs4)CC1)(C3)C2, CCN(CC)S(=O)(=O)c1ccc(C(=O)N2CCN(C3=NS(=O)(=O)c4ccccc43)CC2)cc1 is lower in “activity change, negative = growth inhibition” value: -8% for the first, -16.6% for the second.

First: CCOc1ccc(C(=O)Nc2ccc(CN3CCOCC3)cc2)cc1Cl
Second: CN1CCC(OC(=O)COc2ccc(Cl)cc2Cl)CC1
The “activity change, negative = growth inhibition” value of the first is lower: -16.5% for the first, 2.57% for the second.

Compared with N#C/C(=C\c1ccccc1F)c1nc2ccccc2c(=O)[nH]1, CCOc1ccc(/C=C(\C#N)c2nc3ccccc3c(=O)[nH]2)cc1OC is lower in “activity change, negative = growth inhibition” value: -10.3% for the first, -12.3% for the second.

Going from Cc1nnc(SCc2nc3ccccc3nc2C)s1 to Cn1c(=O)c2c(nc(SCCNS(=O)(=O)c3ccccc3)n2C)n(C)c1=O, the “activity change, negative = growth inhibition” value falls from -1.33% to -26.8%.

Compared with ClC1(Cl)CC1CSc1ncn[nH]1 (centres undefined), Cn1c(SCC(=O)N2CCCC2)nnc1-c1cccs1 is lower in “activity change, negative = growth inhibition” value: 11% for the first, -4.1% for the second.

First: S=C(Nc1cccc(Br)c1)N1CCn2cccc2C1c1cccnc1 (centres undefined)
Second: O=C1CC(c2ccccc2)C(=O)N1c1cccc(O)c1 (centres undefined)
The “activity change, negative = growth inhibition” value of the first is lower: -26.3% for the first, -14.8% for the second.

Compared with O=C(CSc1ncccn1)NCCc1ccccc1, COc1ccc(CNC(=O)CCn2cccc2)cc1 is higher in “activity change, negative = growth inhibition” value: -27.8% for the first, -2.52% for the second.

Going from CC(C)C(C(=O)NCc1ccco1)N(CC1CCCO1)C(=O)CNS(=O)(=O)c1ccc(F)cc1 (centres undefined) to COc1ccc(S(=O)(=O)Nc2cc(C)on2)cc1NC(C)=O, the “activity change, negative = growth inhibition” value rises from 1.31% to 22.5%.

Compared with Cc1ccc(C2SCC(=O)N2c2ccccc2)cc1 (centres undefined), Cc1ccc(-c2nc3c(cnn3-c3ccccc3)c(=O)o2)cc1 is lower in “activity change, negative = growth inhibition” value: 10.6% for the first, -22.2% for the second.

Compared with O=C(NCCCn1ccnc1)c1cc(Br)c(Br)s1, CN(C)CC(C)(C)CNC(=O)c1cc(Br)cc(Br)c1O is lower in “activity change, negative = growth inhibition” value: 4.77% for the first, -3.33% for the second.

First: COC(=O)c1sc2[nH]c(=S)n(N)c(=O)c2c1C
Second: CCOC(=O)Cn1c(=O)n(Cc2ccc(OC)cc2)c(=O)c2cccnc21
The “activity change, negative = growth inhibition” value of the first is lower: -11.5% for the first, 19.7% for the second.

First: CC(C)(C)OC(=O)NCCCCCC(=O)N/N=C/c1coc2ccccc2c1=O
Second: O=c1c(/C=N/O)coc2ccc(Cl)cc12
The “activity change, negative = growth inhibition” value of the first is lower: -26.3% for the first, 14.6% for the second.

Compared with O=C(COC(=O)c1ccccc1SCC(=O)N1CCCC1)Nc1ccccc1OC(F)F, O=C1CN(C(=O)COc2c(Cl)cccc2Cl)c2ccccc2N1 is lower in “activity change, negative = growth inhibition” value: -0.557% for the first, -15.5% for the second.

Compared with Cc1cc(C)cc(NC(=O)Cn2nc(N3CCN(c4ccccc4)CC3)ccc2=O)c1, Cc1ccc(C)c(NC(=O)C(OC(=O)c2ccc(C)s2)c2ccccc2)c1 (centres undefined) is higher in “activity change, negative = growth inhibition” value: -28.9% for the first, -17.8% for the second.

Compared with CSc1nc2nc3c(c(=O)n2[nH]1)CCC3, CCCc1nc(N)nc2c1C(=O)CC(C)(C)C2 is lower in “activity change, negative = growth inhibition” value: -5.28% for the first, -16.3% for the second.

First: O=C(O)CC1(CC(=O)Nc2cccc(C(F)(F)F)c2)CCCC1
Second: CC1(C)CC(=O)C=C(c2ccc(Cl)c(C(F)(F)F)c2)C1
The “activity change, negative = growth inhibition” value of the first is higher: -2.74% for the first, -27.7% for the second.

Compared with Cc1cc(F)ccc1S(=O)(=O)Nc1ncnc2scc(-c3ccc(F)cc3)c12, COC(=O)C1(C)NC(c2ccc(C)cc2)C2C(=O)N(c3ccc(F)cc3)C(=O)C21 (centres undefined) is lower in “activity change, negative = growth inhibition” value: 19.5% for the first, -1.12% for the second.

Going from COc1ccnc2c1c(=O)n(Cc1cccc(F)c1)c(=O)n2C to Cc1ccc(-n2ncc3c(=O)n(Cc4cccc(C(F)(F)F)c4)cnc32)cc1C, the “activity change, negative = growth inhibition” value rises from -11.8% to 0.615%.

Compared with O=C(NC1CCCC1)C(c1ccc(Cl)cc1)N(C(=O)c1csnn1)C1CC1 (centres undefined), CC(Oc1ccc(Br)cc1)C(=O)NC1CCCCCC1 (centres undefined) is lower in “activity change, negative = growth inhibition” value: -9.79% for the first, -21.9% for the second.

First: CC(O)c1nc2c(c(=O)n(C)c(=O)n2C)n1C (centres undefined)
Second: Cc1cc(NC(=O)CS(=O)(=O)c2cn(C)c3ccccc23)no1
The “activity change, negative = growth inhibition” value of the first is higher: 5.09% for the first, -8.42% for the second.

Compared with O=C(OCc1nc2ccccc2[nH]1)C1CCCCC1, OC(COc1ccc(Br)cc1)CN1CCCC1 (centres undefined) is higher in “activity change, negative = growth inhibition” value: -15.7% for the first, -4.36% for the second.

In the case of Cc1c(C(=O)N(C)CCc2cnn(C)c2)oc2c(F)cccc12, the “activity change, negative = growth inhibition” value is reported as -4.88%.

First: CCCS(=O)(=O)NCc1c(C)ncc2c1CCN(C(=O)c1ccc(F)c(F)c1)C2
Second: Cc1cnc(C(=O)N2CCOc3ccc(CN4CCCC(C(=O)c5cccnc5)C4)cc3C2)[nH]1 (centres undefined)
The activity change, negative = growth inhibition of the first is higher: -3.77% [at 9.04 µM] for the first, -10% [at 9.04 µM] for the second.

In the case of COc1ccc2c(c1)OC(O)(C(F)(F)C(F)F)CC2=O (centres undefined), the Potency is reported as 11.6 µM (active).
For COc1cc(/C=C(\C#N)c2nc3ccccc3[nH]2)ccc1O, the Potency was 25.9 µM (active).
With S=C(NCCc1ccccc1)N1CCn2cccc2C1c1ccncc1 (centres undefined) the Potency was 18.4 µM (active).
In the case of COC(=O)[C@@]1(Sc2ccc(C)cc2)CC(=O)N(c2cccc(SC)c2)[C@@H]1c1ccccc1, the Potency is reported as 18.4 µM (active).
For Cc1ccc2occ(/C=N/NC(=O)c3ccccc3C)c(=O)c2c1, the Potency was 16.4 µM (active).
For COc1ccc(CNc2c(CO)cnc3c2cnn3C)cc1, the Potency was 8.2 µM (active).
In the case of O=C(Nc1cccc(C(F)(F)F)c1)c1cc(Br)cc(Br)c1O, the Potency is reported as 11.9 µM (active).
With O=c1c2cccnc2n(Cc2cccc(F)c2)c(=O)n1Cc1ccccc1Cl the Potency was 14.6 µM (active).
In the case of Cc1ccc(-n2ncc3c(=O)n(-c4ccc(C)c(C)c4)c(-c4ccco4)nc32)cc1, the Potency is reported as 18.4 µM (active).
In the case of CCC/C(C)=N\Nc1nc2c(c(=O)n(C)c(=O)n2C)n1C, the Potency is reported as 18.4 µM (active).
In the case of CC/C(O)=C1\C(=O)CC(C)(C)CC1=NCCc1nc2ccccc2[nH]1, the Potency is reported as 23.1 µM (active).
With CC(C)(C)CC(C)(C)NCC(O)COCCOc1ccc(Br)cc1 (centres undefined) the Potency was 5.17 µM (active).
